Measured values published in PubChem BioAssay AID1416 (The Scripps Research Institute Molecular Screening Center, 2008).
About 370 (0.17%) of roughly 220,000 compounds were called active. Many of the other results were omitted from the sample, so actives are more common in it than they were. A number with no mark means an inactive call.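 Rule for the calls: active = inhibition above the mean inhibition of all tested compounds plus 3 SD, set separately per screening campaign (cut at about 2.9% in these data); inactive = the rest.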

These compounds were tested against Eukaryotic translation initiation factor 2-alpha kinase 3 (Homo sapiens) (UniProt Q9NZJ5) (assay: block of dimerizer-induced PERK translation repression, primary screen, PERK inhibitor project, CHO PERK-DD cells, SEAP luminescence, HTS (AID 1416;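 note: PERK kinase domain activated by AP20187 dimerizer at 100 nM; 0% = DMSO with dimerizer and 100% = rapamycin at 8.4 µM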)). Conditions: CHO PERK-DD fusion, SEAP luminescence translation reporter; at 5.6 µM; hits give high values.
Chain of Eukaryotic translation initiation factor 2-alpha kinase 3 (Homo sapiens) (Q9NZJ5 whole entry, looked up, the tested form may be a part): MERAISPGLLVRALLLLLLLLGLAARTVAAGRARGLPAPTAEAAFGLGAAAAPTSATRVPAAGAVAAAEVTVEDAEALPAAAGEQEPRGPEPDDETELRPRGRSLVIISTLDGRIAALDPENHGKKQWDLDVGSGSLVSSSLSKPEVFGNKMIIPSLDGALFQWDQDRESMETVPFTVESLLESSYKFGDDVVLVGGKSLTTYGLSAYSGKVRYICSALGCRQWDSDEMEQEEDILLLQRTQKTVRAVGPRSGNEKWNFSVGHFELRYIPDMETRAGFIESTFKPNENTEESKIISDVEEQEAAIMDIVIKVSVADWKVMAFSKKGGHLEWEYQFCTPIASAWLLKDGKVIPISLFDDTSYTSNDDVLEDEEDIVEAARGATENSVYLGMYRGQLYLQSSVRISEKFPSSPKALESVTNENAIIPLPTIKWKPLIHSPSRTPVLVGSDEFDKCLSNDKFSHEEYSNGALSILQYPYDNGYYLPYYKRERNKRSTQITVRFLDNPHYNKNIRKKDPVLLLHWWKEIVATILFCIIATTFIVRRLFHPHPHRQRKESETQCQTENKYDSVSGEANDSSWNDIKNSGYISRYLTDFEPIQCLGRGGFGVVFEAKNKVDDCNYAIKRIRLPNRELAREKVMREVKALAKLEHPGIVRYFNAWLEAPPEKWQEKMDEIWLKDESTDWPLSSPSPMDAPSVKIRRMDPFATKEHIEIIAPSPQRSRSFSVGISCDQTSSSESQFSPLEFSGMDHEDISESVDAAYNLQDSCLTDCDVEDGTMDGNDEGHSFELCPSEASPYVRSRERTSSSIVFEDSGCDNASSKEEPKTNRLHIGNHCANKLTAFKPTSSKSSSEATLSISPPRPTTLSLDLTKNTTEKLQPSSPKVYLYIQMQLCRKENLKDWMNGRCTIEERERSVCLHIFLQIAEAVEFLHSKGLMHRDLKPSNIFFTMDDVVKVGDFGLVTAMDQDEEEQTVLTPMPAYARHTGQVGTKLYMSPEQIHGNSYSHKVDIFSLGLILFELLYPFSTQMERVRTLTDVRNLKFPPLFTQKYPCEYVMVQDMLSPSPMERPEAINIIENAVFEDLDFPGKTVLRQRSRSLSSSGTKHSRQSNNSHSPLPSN

SMILES	inhibition
O=C(O)COc1nsnc1N1CCOCC1	2.98% (active)
CC(CC(=O)Nc1ccccc1)n1ccnc1 (configuration not stated)	0.1%
Cc1cc(=O)[nH]c(N/N=C/c2c(C)nn(-c3ccccc3Cl)c2Cl)n1	0.41%
CCN(CC)CC1(O)CCN(C(=O)c2ccc(Cl)c(Cl)c2)CC1	1.07%
CN(Cc1ccccn1)Cc1nc(-c2ccc(Cl)cc2)no1	0.32%
COCc1c(C(=O)N/N=C/C2CC=CCC2)nnn1-c1nonc1N (configuration not stated)	0.44%
CCOc1ccc(S(=O)(=O)Nc2nccs2)cc1	1.47%
CCOC(=O)CSc1nc2sc3c(c2c(=O)[nH]1)CC(C)(C)OC3	2.96% (active)
CC(=O)C1(C)N(O)C(C)(C)C(c2cccs2)=[N+]1[O-] (configuration not stated)	0.19%
Cc1cc(/C=N/NC(=O)CC2(C)OCCO2)c(C)n1-c1ccc(Cl)c(Cl)c1	-0.35%
CCOCCCNC(=O)Cc1cc(=O)[nH]c(=O)[nH]1	3.08% (active)
Cc1cc(S(=O)(=O)NC2CCCCC2)ccc1OCC(=O)NCc1cccnc1	0.23%
Cc1nn(CC2CC2)c(=O)n1N(C)c1ncc(C(F)(F)F)cc1Cl	1.31%
Cn1nccc1NC(=O)Nc1ccc(OC(F)(F)F)cc1	4.03% (active)
O=C(C1CCCN1S(=O)(=O)c1ccc(Br)cc1)N1CCOCC1 (configuration not stated)	1.24%
CN(C)c1ccc(NC(=O)CSc2n[nH]c(-c3ccco3)n2)cc1	-0.7%

SMILES	inhibition
Cc1cc(Cl)ccc1OCCCC(=O)NCc1ccccn1	0.34%
CC(=O)c1cc2c(cc1N)OCO2	4.03% (active)
O=C(NC(=O)N1CCOCC1)c1ccccc1	0.27%
CC(C)CCSc1ncnc2c1oc1nc3c(cc12)COC(C)(C)C3	-0.1%
COc1ccccc1N=C(C)C1=C(O)COC1=O	0.22%
Cc1cnc(NC(=O)CSc2nnc(C)s2)s1	1.08%
Cc1nn(-c2ccccc2)c(-n2cccc2)c1C(=O)O	0.88%
O=C(c1ccco1)N1CCN(C(=O)C2CCCN(S(=O)(=O)c3cccc4nsnc34)C2)CC1 (configuration not stated)	0.2%
CC(C)C[C@H](NC(=O)NCCc1ccc(Cl)cc1)C(=O)O	3.16% (active)
O=C(Nc1cccnc1)c1cc([N+](=O)[O-])ccc1Cl	1.12%
COC(=O)c1cc2n(n1)CCCNC2=O	0.06%
CN(C)C(=O)c1cc(Br)ccc1Cl	2.54%
CCCCn1nc(C(=O)Nc2ccc(S(=O)(=O)Nc3ncccn3)cc2)c2ccccc2c1=O	0.72%
CCN(CCCNC(=O)C1CCN(S(=O)(=O)c2cnc[nH]2)CC1)c1ccccc1	-0.73%
Cn1c(=O)c2cc(S(=O)(=O)NCCC(=O)Nc3ccc(F)cc3F)ccc2n(C)c1=O	2.78%
O=c1c2sccc2nc(SCc2cc(=O)n3ccccc3n2)n1-c1ccc(Br)cc1	-1.2%
